Screening results deposited in PubChem BioAssay by National Center for Advancing Translational Sciences (NCATS).
DT40 TDP1 CPT = growth inhibition of DT40 Tdp1-/-;hTDP1 cells with camptothecin (screen for TDP1 inhibitors); AID 686979; hit rate 12% among 420,000; Potency, µM (titrated, usually from 46.2 µM), inactives show at the top dose activity change, negative = growth inhibition, hits mostly inhibitors; chicken DT40 Tdp1-/-;hTDP1 cells + 20 nM CPT, ATP luminescence, 48 h; also: potency is read from the fitted curve at half-maximal effect; nearly all actives have a fitted effect of over 55% in size
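Cell growth measured by CellTiter-Glo luminescence after a minimum 48 h, 37 C compound exposure with 20 nM CPT in Tdp1-knockout DT40 cells stably expressing hTDP1, seeded 400/well; qHTS titration format.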
ALOX12 inh = ALOX12 (human) lipoxygenase inhibition; P18054; purified 12hLO, xylenol orange hydroperoxide absorbance; Potency, µM (doses to about 108 µM), inactives show top-dose activity change, negative = inhibition, actives largely listed as inhibitors; hit rate 1.1% among 580,000; AID 1671190; also: potency is read from the fitted curve at half-maximal effect
Target sequence (P18054 whole entry, looked up): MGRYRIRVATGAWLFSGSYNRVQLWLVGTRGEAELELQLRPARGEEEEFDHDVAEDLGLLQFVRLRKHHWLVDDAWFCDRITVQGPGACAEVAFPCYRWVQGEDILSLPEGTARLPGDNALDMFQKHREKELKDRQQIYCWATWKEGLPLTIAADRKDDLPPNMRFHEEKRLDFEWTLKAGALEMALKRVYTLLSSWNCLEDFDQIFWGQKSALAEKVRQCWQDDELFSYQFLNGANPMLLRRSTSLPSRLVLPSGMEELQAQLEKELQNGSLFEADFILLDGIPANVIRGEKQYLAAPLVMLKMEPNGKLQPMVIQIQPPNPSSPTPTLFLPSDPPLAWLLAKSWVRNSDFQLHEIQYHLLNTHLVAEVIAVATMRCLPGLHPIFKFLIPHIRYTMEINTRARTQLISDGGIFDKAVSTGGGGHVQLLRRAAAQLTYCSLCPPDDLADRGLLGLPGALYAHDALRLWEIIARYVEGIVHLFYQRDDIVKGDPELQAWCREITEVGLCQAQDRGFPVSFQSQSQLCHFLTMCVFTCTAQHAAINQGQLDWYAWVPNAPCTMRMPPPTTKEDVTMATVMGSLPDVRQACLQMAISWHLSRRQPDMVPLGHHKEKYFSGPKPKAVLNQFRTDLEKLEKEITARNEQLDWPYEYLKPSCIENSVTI
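Purified human 12hLO at 150 nM in 25 mM Hepes, 0.01% Triton X-100, pH 7.0, preincubated 15 min at room temperature with compound. Reaction started with 40 uM arachidonic acid, 30 min at room temperature. Hydroperoxide measured by Fe-xylenol orange, 573/405 nm absorbance ratio.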
HT1080NT lethal = kills 2HG-producing HT-1080-NT fibrosarcoma cells. HT-1080-NT fibrosarcoma viability, CellTiter-Glo ATP luminescence, 48 h. Potency, µM (series often up to 46.1 µM), for the others: top-dose activity, negative = less viability, hits mostly cytotoxic. hit rate 1.6% among 360,000;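 also: NT is the 2HG producing partner of a matched IDH1 knockdown line; potency is read from the fitted curve at half-maximal effect; 0% = DMSO-treated cells and -100% = media-only wells without cells; nearly all actives have a fitted effect of over 55% in size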
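Read-out is CellTiter-Glo luminescence after 10 minutes at room temperature, following 48 hours' compound treatment of HT-1080-NT cells (750 cells/well, RPMI, 5% FBS, 37 degrees C).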
HT1080 IDH1KD tx = HT-1080 IDH1 knockdown cell toxicity (counter line). HT-1080 IDH1 knockdown viability, ATP luminescence, 48 h. Potency, µM (series often up to 46.1 µM), for the others: at the highest dose activity, negative = toxicity, most hits filed as cytotoxic. hit rate 2% among 360,000;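 also: potency is read from the fitted curve at half-maximal effect; 0% = DMSO wells and -100% = cell-free medium wells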
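In this qHTS, HT-1080 cells depleted of IDH1 are exposed for 48 h at 37 °C to compound titrations. Toxicity is scored from CellTiter-Glo luminescence, with DMSO as full viability and medium alone as none.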
TDP1 cell noCPT = qHTS for Inhibitors of human tyrosyl-DNA phosphodiesterase 1 (TDP1): qHTS in cells in absence of CPT. DT40 Tdp1-/- hTDP1 cells, no CPT, ATP luminescence, 48 h. Potency, µM (titrated, usually from 46.2 µM), inactives show at the highest dose activity change, negative = growth inhibition, hits mostly inhibitors. hit rate 15% among 420,000; also: potency is read from the fitted curve at half-maximal effect; nearly all actives have a fitted effect of over 55% in size
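Chicken DT40 Tdp1-/- cells complemented with human TDP1, screened without camptothecin (DMSO vehicle only), 400 cells/well. Compounds pin-transferred, cells incubated at 37 °C for at least 48 hr. Growth read as ATP-dependent luminescence (CellTiter-Glo, 30 min at RT).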
IL1B secr inh = blocks inflammasome-driven IL-1 beta release | THP-1 LPS/ATP IL-1B secretion, AlphaLISA, 16 h; active compounds read low | activity change, % at 57.5 µM | hit rate 4.7% among 360,000 | AID 743279; in the data active = activity change below about -50%; inconclusive = mostly about -30% to -49%
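Secreted IL-1B measured by AlphaLISA bead assay after 16 h compound exposure of THP-1 cells; compounds (final up to 57.5 uM) added 1 h before LPS (250 ng/mL) and ATP (1.25 mM) stimulation; lower signal means less secretion.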
An asterisk follows results filed as active; u = inconclusive; x = no result given; ! = a repeat was not active; [ ] = remark or other dose. This is one part of a sample in which hits are shown more often than they occur. Unless noted, calls follow the shape of the dose curve; as a rule, active = well fitted curve in the direction sought with a large enough effect; inconclusive = small, poorly fitted or top-dose-only effect, or another doubt; inactive = no such curve, though single readings can be large; an effect the other way counts as inactive or inconclusive. Unless noted, % is scaled to controls: 0 for no effect and ±100 for the full control effect.

SMILES | DT40 TDP1 CPT | ALOX12 inh | HT1080NT lethal | HT1080 IDH1KD tx | TDP1 cell noCPT | IL1B secr inh
CCN1CCN(Cc2ccc(NC(=O)c3cc(NC(=O)c4cc5cccc(OC)c5o4)cc(OC)c3)cc2C(F)(F)F)CC1 | 5.8µM* | -98.3% | u | u | 4.61µM* | -107.4*!
CC(C)CN1CCNC(=O)C1CC(=O)NC(C)(C)Cc1ccc(F)cc1 (stereo not drawn) | x | -2.2% | x | x | x | x
CCCCCn1nc(C(=O)Nc2ccc3nc(N4CCOCC4)sc3c2)c2ccccc2c1=O | x | 11.8% | x | x | x | x
CC(C)(C)CC(=O)N1CCC2(CC1)N(c1ccccc1)C(=O)CS2(=O)=O | x | 15.7% | x | x | x | x
C=CCn1c(=S)[nH]c2scc(-c3ccc(C)o3)c2c1=O | u | -21.2% | 13µM* | 16.4µM* | 10.3µM* | 46.1
CCc1cc(CNC(=O)c2cccc(OC3CCN(S(C)(=O)=O)CC3)c2)on1 | u | 4.5% | 16.4µM* | -13.5% | u | -1.3
CCO[C@@H]1OC(C(=O)NCc2nc3ccccc3[nH]2)=C[C@H](c2coc3ccccc3c2=O)[C@H]1CCCO | -29.3% | -4.5% | -2.0% | -11.4% | -12.4% | -5.2
COc1ccc(CNC(=O)CCc2c(C)c3cc4c(C)coc4c(C)c3oc2=O)cc1OC | -4.4% | -22.0% | x | x | u | x
CCCCC(=O)N1CCc2cc(OC)c(OC)cc2C1COc1ccc(OC)cc1 (stereo not drawn) | 16.4µM* | 9.4% | x | x | 20.6µM* | x
CCOC(=O)C1=C(C)N(CCCC(=O)O)C(=O)NC1c1ccc(C(F)(F)F)cc1 (stereo not drawn) | x | -4.0% | x | x | x | x
CCC(C)NC(=O)c1sc2nc(C)c(C(=O)Nc3ccc(C)cc3C)c(-c3ccc(Cl)cc3)c2c1N (stereo not drawn) | 23.1µM* | -20.7% | x | x | u | x
CC(C)c1ccc(NNC(=O)C2CCC2)cc1 | 9.2µM* | u | -0.9% | -2.3% | 16.4µM* | x
CN(C)S(=O)(=O)c1ccc(NC(=O)CN2CCN(c3ccccc3O)CC2)cc1 | x | -16.6% | x | x | x | x
O=C(Cn1c(=O)oc2ccccc21)Nc1cccc(Cl)c1 | u | 13.1% | 8.3% | 3.9% | u | -17.8
OC(c1ccc(F)c(F)c1)c1nc(-c2cccs2)cs1 (stereo not drawn) | u | u | -1.1% | -3.8% | u | -11.7
COc1ccc2nc3cc(Cl)ccc3c(C#N)c2c1 | 14.2% | -18.1% | 8.3% | 8.9% | 1.7% | 17.5
CCOc1ccc(CCNC(=O)C2CCCN(S(=O)(=O)N3CC(C)CC(C)C3)C2)cc1OCC (stereo not drawn) | u | -2.8% | 6.8% | 17.3% | u | 6.0
O=C(NCc1ccc(Cl)cc1)C(=O)NCC(c1cccs1)S(=O)(=O)c1cccs1 (stereo not drawn) | -84.6% | -10.0% | x | x | u | x
CCOc1ccc(C(=O)CCN2CCCCC2)cc1 | 20.6µM* | 305.7% | u | -22.1% | u | -5.7
COc1ccc2cc(C(=O)NCCC(=O)N(C)C)c(C)nc2c1 | x | 7.5% | x | x | x | x
COc1ccc(NC(=O)c2ccc(-c3ccc(F)cc3)o2)cc1OC | 20.6µM* | -7.9% | -0.1% | -0.9% | 16.4µM* | -28.4
CCOC(=O)C1(Cc2cccc(Cl)c2)CCCN(C(=O)c2cc(C)[nH]n2)C1 (stereo not drawn) | -22.2% | 7.5% | 3.1% | 2.9% | -26.7% | 7.0
CCCCC(O)(c1ccc(CC)cc1)C(CN1CCOCC1)c1ccccc1 (stereo not drawn) | u | u | u | u | u | -53.7*
Cc1ccn2c(CN3CCOCC3)c(-c3ccccc3)nc2c1 | -28.7% | 0.0% | 1.0% | 3.8% | u | u
COc1ccc2c(CN3CCN(c4ccccc4OC)CC3)cc(=O)oc2c1 | u | u | 1.1% | -4.6% | 14.6µM* | -7.8
SMILES | DT40 TDP1 CPT | ALOX12 inh | HT1080NT lethal | HT1080 IDH1KD tx | TDP1 cell noCPT | IL1B secr inh
CCOC(=O)c1c(C)[n+](-c2ccc(C)cc2)c(CC)c2cc(OC)c(OC)cc12 | 2.06µM* | 8.8% | u | u | 2.59µM* | 21.1
O=C(NCCc1ccc(Cl)cc1)C1CCc2nnc(C3CCN(C(=O)Nc4ccc(Cl)cc4)CC3)n21 (stereo not drawn) | x | 2.0%[6.33 µM] | x | x | x | x
O=C(Nc1ccccc1)c1nn(-c2ccccc2)c(=O)cc1C(F)(F)F | u | 65.8% | 11.2% | 17.5% | -26.1% | 14.5
CCc1ccc(CNC(=O)C2CCCN(C(=O)c3cccc(C(F)(F)F)c3)C2)cc1 (stereo not drawn) | x | -21.1% | x | x | x | x
O=C(CCNC(=O)c1ccccc1Cl)Nc1nc(-c2ccc(F)cc2)cs1 | u | -29.1% | 2.7% | 1.3% | u | -68.6*
O=[N+]([O-])c1ccc(/C=N/Nc2ncccc2[N+](=O)[O-])s1 | 1.46µM* | 158.5% | -5.4% | 10.8% | 1.3µM* | -3.1
Cc1cccc(Cn2cc(C(=O)Nc3cc(F)ccc3F)ccc2=O)c1 | u | 0.0% | x | x | 16.4µM* | x
COc1ccc(-n2c(CN3CCN(c4ccccn4)CC3)nc3ccc([N+](=O)[O-])cc3c2=O)c(OC)c1 | u | 53.6% | -0.6% | 0.1% | 20.6µM* | -23.0
COc1ccc(Cn2ccnc2SCC(=O)NCc2ccccc2)cc1 | 16.4µM* | -11.5% | x | x | u | x
CCCC(NC(=O)CCc1c(C)c2cc3c4c(oc3c(C)c2oc1=O)CCCC4)C(=O)O (stereo not drawn) | 11.6µM* | -4.1% | -28.4% | -12.6% | -10.5% | 21.0
O=c1cc(-c2ccccc2)n(S(=O)(=O)c2ccc3ccccc3c2)o1 | 0.4% | u | 7.9% | 9.6% | -6.5% | 6.3
CC(=O)Nc1ccc(CC(=O)N2CCCC(Cc3nncn3-c3ccccc3)C2)cc1 (stereo not drawn) | x | 18.0% | x | x | x | x
COc1cc(C(O)c2nc(-c3cc(F)cc(F)c3)cs2)ccc1F (stereo not drawn) | 23.1µM* | 0.7% | -14.4% | -28.6% | 14.6µM* | 17.3
Cc1ccc(C(=O)CCN2CCCCCC2)cc1 | x | 2.6% | x | x | x | x
CNC(=O)c1ccsc1NC(=O)C1CCN(S(=O)(=O)c2ccc(Cl)s2)CC1 | 16.4µM* | -1.1% | u | u | u | 22.7
COc1ccc(CN2CC(=O)N(c3cc(Cl)ccc3OC)C2=S)cc1OC | u | -3.2% | -20.3% | -10.0% | u | 2.8
COc1ccccc1-c1cncnc1Nc1ccccc1 | u | 39.8µM* | x | x | -4.6% | x
O=C1CC(c2noc(-c3ccccc3Cl)n2)CN1c1ccc(F)cc1 (stereo not drawn) | x | 17.3% | x | x | x | x
Cc1ccc(NC(=O)CN2C(=O)C(c3ccccc3)=NC23CCCC3)c(C)c1 | x | 15.4% | x | x | x | x
CC(C)(C)OC(=O)NCCCCCNC(=O)c1[nH]cnc1C(=O)Nc1ccon1 | u | 1.0% | 0.0% | 2.4% | u | 47.8
CCCC(C)NC(=O)c1ccccc1-c1ncc(-c2ccccc2F)o1 (stereo not drawn) | x | 5.2% | x | x | x | x
